Data published in PubChem BioAssay (NCATS).
Results filed as inconclusive are left out. Calls of active or inactive are those of the source. The call rests on the fitted dose curve; in most records, active means well fitted curve in the direction sought with a large enough effect; inconclusive means small, poorly fitted or top-dose-only effect, or another doubt; inactive means no such curve, though single readings can be large; an effect the other way counts as inactive or inconclusive.

What was measured:
[1] = Quantitative highthroughput screen to assess conditional lethalithy of NOMO1 cells grown in Human Plasma-Like Medium with dialyzed fetal bovine serum (HPLM+ds) (AID 1963878); further: nearly all actives have a fitted effect of over 35% in size; further: potency means the concentration at half of the fitted maximal effect;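 on viability: 100% = DMSO wells and 0% = empty wells on each plate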
Method in brief: (§1)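 Each medium arm—HPLM with 10% dialyzed FBS, or RPMI1640 with 5 mM glucose and 10% untreated or dialyzed FBS—was screened against an 11-point, 3-fold compound titration for 48 h at 37 °C, with CellTiter-Glo luminescence as endpoint.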

[2] = Quantitative highthroughput screen to assess conditional lethalithy of P12 Ichikawa cells grown in RPMI1640 with untreated serum (RPMI+s) (AID 1963881); details: Potency: viability; further: nearly all actives have a fitted effect of over 35% in size; further: potency means the concentration at half of the fitted maximal effect;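 on viability: series mostly up to about 46 µM; 100% = DMSO wells and 0% = empty wells without cells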
Method in brief: as §1

[3] = Cellular viability qHTS for adrenocortical cancer (ACC) cell line SW-13 (AID 1963989); details: SW-13 ACC cells viability, CellTiter-Glo, 48 h; activity (max response): active compounds read low;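 further: cells grown in serum-free medium with ITS supplement; on the % scale 0 is the no-effect control and ±100 the full control effect; nearly all actives have a fitted effect of over 65% in size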
Method in brief: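 Compound titrations (up to 46 uM final, in DMSO) were applied to SW-13 cells for 48 h at 37C/5% CO2. Reading used CellTiter-Glo after 20 min at room temperature; fitted curves yielded IC50 and efficacy.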

[4] = Cellular viability qHTS for adrenocortical cancer (ACC) cell line NCI-H295R (AID 1963990);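 further: 0% = DMSO only wells and -100% = full killing with cytotoxic reference compound; nearly all actives have a fitted effect of over 60% in size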
Method in brief: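 Readout: CellTiter-Glo luminescence, 20 min RT. Exposure: 48 h, 37C/5% CO2. Cells: NCI-H295R, ITS-DMEM serum-free. Range: up to 46 uM. Analysis: 4PL fit, IC50 plus efficacy.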

[5] = Quantitative highthroughput screen to assess conditional lethalithy of P12 Ichikawa cells grown in Human Plasma-Like Medium with dialyzed fetal bovine serum (HPLM+ds) (AID 1963879); details: Potency: viability; further: nearly all actives have a fitted effect of over 35% in size; further: potency means the concentration at half of the fitted maximal effect; on viability: series mostly up to about 46 µM
Method in brief: as §1

[6] = Quantitative highthroughput screen to assess conditional lethalithy of SEM cells grown in Human Plasma-Like Medium with dialyzed fetal bovine serum (HPLM+ds) (AID 1963882); further: nearly all actives have a fitted effect of over 35% in size; further: potency means the concentration at half of the fitted maximal effect; on viability: series mostly up to about 46 µM
Method in brief: as §1

[7] = Quantitative highthroughput screen to assess conditional lethalithy of P12 Ichikawa cells grown in RPMI1640 with dialyzed fetal bovine serum (RPMI+ds) (AID 1963880); details: Potency: P12-Ichikawa viability; further: nearly all actives have a fitted effect of over 35% in size; further: potency means the concentration at half of the fitted maximal effect;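 on viability: 100% = DMSO wells and 0% = empty wells on each plate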
Method in brief: as §1

[8] = Quantitative highthroughput screen to assess conditional lethalithy of SEM cells grown in RPMI1640 with unreated serum (RPMI+s) (AID 1963883); further: nearly all actives have a fitted effect of over 35% in size; further: potency means the concentration at half of the fitted maximal effect;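 on viability: 100% = DMSO wells and 0% = empty wells without cells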
Method in brief: as §1

[9] = Quantitative highthroughput screen to assess conditional lethalithy of SEM cells grown in RPMI1640 with dialyzed fetal bovine serum (RPMI+ds) (AID 1963884); further: nearly all actives have a fitted effect of over 35% in size; further: potency means the concentration at half of the fitted maximal effect;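 on viability: series mostly up to about 46 µM; 100% = DMSO control wells and 0% = empty wells without cells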
Method in brief: as §1

[10] = Quantitative highthroughput screen to assess conditional lethalithy of NOMO1 cells grown in RPMI1640 with dialyzed fetal bovine serum (RPMI+ds) (AID 1963877); further: potency means the concentration at half of the fitted maximal effect; nearly all actives have a fitted effect of over 30% in size
Method in brief: as §1

Clc1ccc2ncc(-c3cccc(NC4CNC4)n3)n2c1
active: Potency [1] 20.9 µM | Potency [2] 23.5 µM
inactive: activity (max response) [3] 12.3% | Potency [4]

N#Cc1ccc(COC[C@H]2O[C@@H](n3c(NCc4ccc(Cl)c(Cl)c4)nc4c(N)ncnc43)[C@@H](O)[C@@H]2O)cc1
inactive: Potency [5] | Potency [6]
active: Potency [1] 7.43 µM

O=C(O)C[C@H](O)C[C@H](O)C=Cc1c(C2CC2)nc2ccccc2c1-c1ccc(F)cc1
active: Potency [1] 20.9 µM | Potency [7] 4.18 µM | Potency [2] 3.72 µM | Potency [8] 11.8 µM

CO[C@H]1C[C@@H]2CC[C@@H](C)[C@@](O)(O2)C(=O)C(=O)N2CCCC[C@@H]2C(=O)O[C@H]([C@H](C)C[C@@H]2CC[C@H](OC(=O)C(C)(CO)CO)[C@H](OC)C2)CC(=O)[C@H](C)C=C(C)[C@@H](O)[C@@H](OC)C(=O)[C@H](C)C[C@H](C)C=CC=CC=C1C
active: Potency [5] 6.62 µM

C[C@H](NCc1ccc(OCc2cccc(F)c2)cc1)C(N)=O
active: Potency [1] 20.9 µM | Potency [5] 23.5 µM | Potency [6] 0.469 µM | Potency [8] 0.662 µM | Potency [9] 0.332 µM

CC(C)N(CCCNC(=O)Nc1ccc(C(C)(C)C)cc1)C[C@H]1O[C@@H](n2cc(Br)c3c(N)ncnc32)[C@H](O)[C@H]1O
active: Potency [1] 20.9 µM | Potency [8] 20.9 µM

O=C(Cc1cccc(OC(F)(F)F)c1)Nc1ccc(CCCCc2nnc(NC(=O)Cc3ccccn3)s2)nn1
active: Potency [6] 0.0524 µM
inactive: Potency [1] | Potency [5] | activity (max response) [3] 11.1% | Potency [4]

O=C1NC(=O)C(=Cc2ccc(-c3ccc(F)cc3)o2)S1
inactive: Potency [1] | Potency [5] | Potency [7] | Potency [2] | Potency [6] | Potency [8] | Potency [9]

C=CCNc1c(O)cc2c(O)c1C[C@@H](C)C[C@H](OC)[C@@H](O)[C@@H](C)C=C(C)[C@H](OC(N)=O)[C@@H](OC)C=CC=C(C)C(=O)N2
active: Potency [1] 13.2 µM | Potency [6] 1.66 µM | Potency [8] 0.833 µM | Potency [9] 0.833 µM

CC(C)NC[C@@H](C(=O)N1CCN(c2ncnc3c2[C@H](C)C[C@H]3O)CC1)c1ccc(Cl)cc1
active: Potency [1] 14.8 µM | Potency [6] 0.296 µM | Potency [8] 0.296 µM

Clc1ccc(COC(Cn2ccnc2)c2ccc(Cl)cc2Cl)cc1 (configuration not stated)
active: Potency [7] 5.9 µM
inactive: Potency [1] | Potency [5] | Potency [6] | Potency [9]

O=C(OCC#CCSc1nnc(-c2cccc3ccccc23)o1)c1cc2ccccc2s1
inactive: Potency [1] | Potency [2] | Potency [6] | Potency [8] | Potency [9]

Cc1nnc(C(C)C)n1C1C[C@H]2CC[C@@H](C1)N2CC[C@H](NC(=O)C1CCC(F)(F)CC1)c1ccccc1 (some centres not stated)
active: Potency [5] 16.6 µM

CC(=O)Nc1sc2c(c1-c1nc3ccccc3s1)CNC2
active: Potency [2] 16.6 µM | Potency [6] 18.7 µM | Potency [9] 18.7 µM
inactive: Potency [1] | Potency [5]

C=CC[C@@H]1C=C(C)C[C@H](C)C[C@H](OC)[C@H]2O[C@@](O)(C(=O)C(=O)N3CCCC[C@H]3C(=O)O[C@H](C(C)=C[C@@H]3CC[C@H](O)[C@H](OC)C3)[C@@H](C)[C@@H](O)CC1=O)[C@@H](C)C[C@@H]2OC
active: Potency [1] 4.18 µM | Potency [7] 6.62 µM | Potency [2] 6.62 µM | Potency [6] 3.32 µM | Potency [8] 1.48 µM

Cc1ccc(NC(=O)Nc2cc(C(F)(F)F)ccc2F)cc1Nc1ccc2c(c1)NC(=O)C2=Cc1ccc[nH]1
active: Potency [10] 20.9 µM | Potency [6] 18.7 µM | Potency [8] 18.7 µM | Potency [9] 16.6 µM

COc1cccc(-c2ccc(NC(=O)C3=C(C(=O)O)CCC3)c(F)c2)c1
inactive: Potency [1] | Potency [6]
active: Potency [5] 16.6 µM

O=C(O)COCCN1CCN(C(c2ccccc2)c2ccc(Cl)cc2)CC1 (configuration not stated)
inactive: Potency [1] | Potency [5] | Potency [7] | Potency [2] | Potency [6] | Potency [8] | Potency [9] | activity (max response) [3] 9.41% | Potency [4]

Cc1cnn(C)c1C(=O)Nc1cc(Nc2ccc3c(C=Cc4ccccn4)n[nH]c3c2)ccc1F
active: Potency [1] 16.6 µM | Potency [6] 2.96 µM | Potency [8] 3.72 µM | Potency [9] 2.64 µM

CC(C)N(C[C@H]1O[C@@H](n2cnc3c(N)ncnc32)[C@H](O)[C@@H]1O)C1CC(CCc2nc3ccc(C(C)(C)C)cc3[nH]2)C1 (some centres not stated)
inactive: activity (max response) [3] 7.65% | Potency [4]
active: Potency [1] 5.88 µM | Potency [7] 3.71 µM | Potency [8] 1.05 µM | Potency [9] 11.7 µM

CC1=C(C(=O)Nc2cc3cn[nH]c3cc2F)C(c2ccc(C(F)(F)F)cc2)CC(=O)N1 (configuration not stated)
active: Potency [1] 11.8 µM | Potency [2] 10.5 µM
inactive: activity (max response) [3] 5.03% | Potency [4]

Oc1ccc(C=Cc2cc(O)cc(O)c2)cc1
active: Potency [1] 14.8 µM | Potency [8] 11.8 µM | Potency [9] 20.9 µM
